# Test results from PubChem BioAssay AID624134 (Broad Institute, 2012).
# The campaign covered roughly 1,600 compounds. About 1,100 (69%) were called active. So high a share suggests a set chosen from earlier hits. Only a sample is shown. Results with a measured potency or affinity are listed apart. Inconclusive results are not listed.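 The calls were made as follows: active = signal drop with fitted half-maximal concentration no higher than twice the top valid tested concentration; inconclusive = flat curve with 30 to 70% signal loss, or poor fit; inactive = the rest, including signal rises and flat curves within 30%.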
# Assay: loss of viability in HepG2 cells – cell-based, CellTiter-Glo, cherry-picked, cytotoxicity control for Shn3 inhibitor project, dose response (AID 624134);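 also: 0% = median of neutral control wells and -100% = median of positive control wells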
# Details: CellTiter-Glo ATP luminescence, 48 h; series mostly up to 35 µM; activity change, negative = cytotoxicity: at the top concentration
row,SMILES,"activity change, negative = cytotoxicity"
1,CC(C)c1nnc(NC(=O)CCS(=O)(=O)c2nc(-c3cccs3)cc(C(F)(F)F)n2)s1,-52.3% (inactive)
2,COc1ccccc1-c1cc(C(F)(F)F)nc(S(=O)(=O)CCCC(=O)Nc2cccnc2Cl)n1,10.7% [at 16 µM] (inactive)
3,COC(=O)c1ccc(N2CCN(S(=O)(=O)c3ccc(C)cc3)CC2)c([N+](=O)[O-])c1,-5.05% (inactive)
4,O=C1CC2(CCN(C(=O)c3ccccc3F)CC2)Oc2ccccc21,-2.72% (inactive)
5,O=C(CSc1c2c(nc3ccc(Cl)cc13)CCCC2)NCc1ccco1,-13.9% (inactive)
6,CSCCC(NC(=O)c1ccccc1)C(=O)OCC(=O)N(C)CCC#N (stereo unspecified),-5.72% (inactive)
7,CC[C@@H](C(=O)[C@@H](C)[C@@H](O)[C@H](C)CCc1ccc(C)c(O)c1C(=O)O)[C@H]1O[C@](CC)([C@H]2CC[C@](O)(CC)[C@H](C)O2)C[C@@H]1C,25.4% (inactive)
8,Cc1cc(C)n2nc(SCc3cccc(S(=O)(=O)N(C)C)c3)nc2n1,-6.75% (inactive)
9,CC(C)NCC(O)COc1cccc2ccccc12 (stereo unspecified),-1.75% (inactive)
10,CCn1c(C)nc2cc(-c3nnc(-c4c(-c5ccccc5)noc4C)o3)ccc21,-9.46% (inactive)
11,COc1ccc(N(C)C(=O)c2ccc3snnc3c2)cc1,-7.24% (inactive)
12,COc1ccc(-c2ccc(Nc3ccc(S(=O)(=O)N4CCCC4)cc3)nn2)cc1OC,-6.38% (inactive)
13,Cc1ccc(C(=O)/C=C/c2ccc(-c3ccc(C)cc3)o2)cc1,-19.4% (inactive)
14,COC(=O)Oc1ccc(/C=C/C(=O)OC(C)C)cc1OC(=O)OC,-16.1% (inactive)
15,CCc1c(C)nc2cc(-c3ccc(OC)c(OC)c3)nn2c1NCC1CC1,-10.7% (inactive)
16,C=CS(=O)(=O)c1sc(Cl)c(N2CCOCC2)c1[N+](=O)[O-],-16.6% (inactive)
17,COc1ccc(-c2nsc3c(N4CCCCC4C)ncnc23)cc1 (stereo unspecified),-2.42% (inactive)
18,CC(Cc1cccs1)NC(=O)Nc1ccc(F)cc1 (stereo unspecified),-3.13% (inactive)
19,COc1ccc(CNC(=O)C(c2ccc(C)cc2)N(Cc2cccs2)C(=O)c2ccc3c(c2)OCCO3)cc1 (stereo unspecified),-11.3% (inactive)
20,COc1ccc(C(O)c2nc(-c3cccc(F)c3)cs2)cc1 (stereo unspecified),-10.4% (inactive)
21,O=C(C1=C[C@@H](C2CC2)C[C@@H](OCCCCO)O1)N1CCN(Cc2ccccc2)CC1,-3.33% (inactive)
22,NC(=O)c1cc(N2C(=O)C=CC2=O)ccc1Cl,-12.6% (inactive)
23,CC(C)C(NC(=O)c1ccc(Cl)cc1Cl)C(=O)N1CCN(S(=O)(=O)c2ccccc2)CC1 (stereo unspecified),-15.1% (inactive)

row,SMILES,"activity change, negative = cytotoxicity"
1,O=C(Cc1ccccc1)NCCS(=O)c1ccc(Cl)cc1 (stereo unspecified),0.411% (inactive)
2,Nc1nnc(SCC(=O)Nc2ccc(N3CCOCC3)cc2)s1,14.7% (inactive)
3,CCCc1ccc(C(=O)NNc2cc(Cl)ccc2Cl)cc1,-8.35% (inactive)
4,O=C(c1ccc(S(=O)(=O)c2ccc(F)cc2)c([N+](=O)[O-])c1)N1CCCCCC1,-6.03% (inactive)
5,OCCNc1nc(Nc2ccc(Cl)cc2)nc(N2CCCC2)n1,-5.38% (inactive)
6,CCCn1c(C)cc(C(=O)CN2C(=O)c3ccccc3S2(=O)=O)c1C,0.847% (inactive)
7,O=C1S/C(=C\c2ccc(N3CCOCC3)o2)C(=O)N1Cc1c(F)cccc1Cl,-15.7% (inactive)
8,COc1c(C)cc(C(=O)C2CCCN(C(=O)c3cccc(-n4cccn4)c3)C2)cc1C (stereo unspecified),-3.56% (inactive)
9,Cc1nc2scc(C)n2c(=O)c1S(=O)(=O)Nc1ccc(N2CCOCC2)c(Cl)c1,-6.26% (inactive)
10,O=C(CSc1nc2ncc(Cl)cc2[nH]1)N1CCOCC1,-4.52% (inactive)
11,CC(C)(C)C(=O)Nc1ccc(NC(=O)c2ccco2)nc1,-10.1% (inactive)
12,COc1ccc(S(=O)(=O)NCCC(=O)OCC(=O)NC2CC2)cc1,-16.9% (inactive)
13,O=C(CSc1nnc(Nc2ccccc2)s1)NC1CCS(=O)(=O)C1 (stereo unspecified),-8.91% (inactive)
14,Cc1ccc(S(=O)(=O)N2CCCCC2)cc1NS(=O)(=O)c1ccccc1F,-9.02% (inactive)
15,COc1cccc(C2CC(c3ccc(C)cc3)=NN2C(=O)c2ccccc2F)c1OC (stereo unspecified),-7.78% (inactive)
16,Cc1cc(C(=O)Cn2cnc3cc(F)ccc3c2=O)c(C)n1C1CC1,-1.41% (inactive)
17,CCCc1nc([N+](=O)[O-])c(S(=O)(=O)c2ccccc2)n1CC(C)C,-25.5% (inactive)
18,Cc1ccc(C(=O)Nc2ccc3c(c2)C(=O)N(CC2CCCO2)C3=O)cc1 (stereo unspecified),-10.1% (inactive)
19,COc1ccc([C@@]23Oc4cc(OC)cc(OC)c4[C@]2(O)[C@H](O)[C@H](C(=O)N(C)C)[C@H]3c2ccccc2)cc1,-8.25% (inactive)
20,CCN(CC)C(=O)C1CCCN(c2ccc([N+](=O)[O-])cc2[N+](=O)[O-])C1 (stereo unspecified),-12.1% (inactive)
21,CCCCN1CC(COCc2ccccc2)Oc2cccc(Oc3ccc(C(C)C)cc3)c2S1(=O)=O (stereo unspecified),-4.99% (inactive)
22,COc1cccc(-c2nc(NC3CCCC3)c3ccccc3n2)c1O,-14.4% (inactive)
23,O=C(N[C@@H]1C/C=C\C[C@@H](CC(=O)N(CCO)Cc2ccccc2)C(=O)NC[C@H](c2ccccc2)OC1=O)OCC1c2ccccc2-c2ccccc21,2.33% (inactive)
